{"source": "PubChem BioAssay (NCATS)", "key": {"[1]": {"target": "Cytochrome P450 2C9 (Homo sapiens) (UniProt P11712)", "sequence (P11712 whole entry, looked up)": "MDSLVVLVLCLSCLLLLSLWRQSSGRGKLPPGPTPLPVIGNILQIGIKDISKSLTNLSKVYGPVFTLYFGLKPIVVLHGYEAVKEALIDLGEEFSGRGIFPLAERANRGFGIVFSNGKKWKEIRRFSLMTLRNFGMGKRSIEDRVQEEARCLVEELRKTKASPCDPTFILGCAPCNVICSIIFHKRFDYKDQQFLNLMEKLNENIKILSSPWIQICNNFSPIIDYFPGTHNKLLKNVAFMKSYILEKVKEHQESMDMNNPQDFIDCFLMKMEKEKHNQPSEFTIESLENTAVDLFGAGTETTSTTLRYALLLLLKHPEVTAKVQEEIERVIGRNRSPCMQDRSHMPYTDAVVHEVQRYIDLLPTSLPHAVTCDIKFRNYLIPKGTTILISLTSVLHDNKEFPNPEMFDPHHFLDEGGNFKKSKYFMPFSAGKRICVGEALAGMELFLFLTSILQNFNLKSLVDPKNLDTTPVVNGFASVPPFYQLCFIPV", "experiment": "Cytochrome P450 family 2 subfamily C member 9 (CYP2C9) small molecule antagonists: luciferase biochemical (cell-free) qHTS assay (AID 1645842; active means well fitted curve in the direction sought with a large enough effect in the repeat runs; an effect the other way counts as inactive or inconclusive; further: nearly all actives have a fitted effect of over 55% in size)", "procedure,_shortened": "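Luminescence, after 20 min with luciferin detection reagent, reflected CYP2C9 turnover during a 1 h NADPH-driven reaction at 37C. Enzyme-substrate mix contained 0.4% bovine serum albumin and was preincubated with compound 10 min at room temperature.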"}, "[2]": {"experiment": "Primary qHTS for inhibitors of nuclear receptor binding SET domain protein 2 (NSD2) in an isogenic RCH-ACV NSD2 p.E1099K mutant (9B) (AID 1645876); further: nearly all actives have a fitted effect of over 70% in size"}, "[3]": {"experiment": "Primary qHTS for inhibitors of nuclear receptor binding SET domain protein 2 (NSD2) in an RCH-ACV wild type WT cells (2C) (AID 1645877); further: nearly all actives have a fitted effect of over 70% in size"}}, "note": "Results filed as inconclusive are left out. Entries that show only a call come without a potency. Activity calls are given as the source filed them. Unless noted, the call rests on the fitted dose curve; in most records, active means well fitted curve in the direction sought with a large enough effect; inconclusive means small, poorly fitted or top-dose-only effect, or another doubt; inactive means no such curve, though single readings can be large; an effect the other way counts as inactive or inconclusive. Potency means the concentration at half of the fitted maximal effect."}
{"compound": "COC(=O)N/N=C/c1c[n+]([O-])c2ccccc2[n+]1[O-]", "values": [{"measurement": "Potency", "setting": "[1]", "value": "inactive"}, {"measurement": "Potency", "setting": "[2]", "value": "23.7 µM (active)"}, {"measurement": "Potency", "setting": "[3]", "value": "7.5 µM (active)"}]}
{"compound": "COc1nccnc1NS(=O)(=O)c1ccc(N)cc1", "values": [{"measurement": "Potency", "setting": "[1]", "value": "inactive"}, {"measurement": "Potency", "setting": "[2]", "value": "inactive"}, {"measurement": "Potency", "setting": "[3]", "value": "inactive"}]}
{"compound": "Cc1c(C)c2c(c(C)c1OC(=O)c1cccnc1)CC[C@@](C)(CCC[C@H](C)CCC[C@H](C)CCCC(C)C)O2", "values": [{"measurement": "Potency", "setting": "[1]", "value": "inactive"}, {"measurement": "Potency", "setting": "[2]", "value": "inactive"}, {"measurement": "Potency", "setting": "[3]", "value": "inactive"}]}
{"compound": "CC(=O)[C@@]1(O)CC[C@H]2[C@@H]3C[C@H](C)C4=CC(=O)C=C[C@]4(C)[C@@]3(F)[C@@H](O)C[C@@]21C", "values": [{"measurement": "Potency", "setting": "[1]", "value": "4.36 µM (active)"}, {"measurement": "Potency", "setting": "[2]", "value": "inactive"}, {"measurement": "Potency", "setting": "[3]", "value": "0.003 µM (active)"}]}
{"compound": "C[C@]1(Cn2ccnn2)[C@H](C(=O)O)N2C(=O)C[C@H]2S1(=O)=O", "values": [{"measurement": "Potency", "setting": "[1]", "value": "inactive"}, {"measurement": "Potency", "setting": "[2]", "value": "inactive"}, {"measurement": "Potency", "setting": "[3]", "value": "inactive"}]}
{"compound": "Cc1cc(OI)c(C(C)C)cc1-c1cc(C(C)C)c(OI)cc1C", "values": [{"measurement": "Potency", "setting": "[1]", "value": "12.3 µM (active)"}, {"measurement": "Potency", "setting": "[2]", "value": "inactive"}, {"measurement": "Potency", "setting": "[3]", "value": "inactive"}]}
{"compound": "CC(=O)Oc1cccc(O)c1", "values": [{"measurement": "Potency", "setting": "[1]", "value": "inactive"}, {"measurement": "Potency", "setting": "[2]", "value": "inactive"}, {"measurement": "Potency", "setting": "[3]", "value": "inactive"}]}
{"compound": "Cc1cc(C)c(NC(=O)CN(CC(=O)O)CC(=O)O)c(C)c1Br", "values": [{"measurement": "Potency", "setting": "[1]", "value": "inactive"}, {"measurement": "Potency", "setting": "[2]", "value": "inactive"}, {"measurement": "Potency", "setting": "[3]", "value": "inactive"}]}
{"compound": "c1ccc2[nH]ccc2c1", "values": [{"measurement": "Potency", "setting": "[1]", "value": "inactive"}, {"measurement": "Potency", "setting": "[2]", "value": "inactive"}, {"measurement": "Potency", "setting": "[3]", "value": "inactive"}]}
{"compound": "COc1ccccc1OC(=O)Oc1ccccc1OC", "values": [{"measurement": "Potency", "setting": "[1]", "value": "inactive"}, {"measurement": "Potency", "setting": "[2]", "value": "inactive"}, {"measurement": "Potency", "setting": "[3]", "value": "inactive"}]}
{"compound": "CN1CCCN=C1COC(=O)C(O)(c1ccccc1)C1CCCCC1", "note": "(configuration not stated)", "values": [{"measurement": "Potency", "setting": "[1]", "value": "inactive"}, {"measurement": "Potency", "setting": "[2]", "value": "inactive"}, {"measurement": "Potency", "setting": "[3]", "value": "inactive"}]}
{"compound": "NC(=O)N[C@@H](CCC(=O)O)C(=O)O", "values": [{"measurement": "Potency", "setting": "[1]", "value": "inactive"}, {"measurement": "Potency", "setting": "[2]", "value": "inactive"}, {"measurement": "Potency", "setting": "[3]", "value": "inactive"}]}
{"compound": "CN(C(=O)c1c(O)c2ccccc2n(C)c1=O)c1ccccc1", "values": [{"measurement": "Potency", "setting": "[1]", "value": "inactive"}, {"measurement": "Potency", "setting": "[2]", "value": "inactive"}, {"measurement": "Potency", "setting": "[3]", "value": "inactive"}]}
{"compound": "Nc1ncnc2c1ncn2[C@@H]1O[C@H](COP(=O)(O)O)[C@@H](O)[C@H]1O", "values": [{"measurement": "Potency", "setting": "[1]", "value": "inactive"}, {"measurement": "Potency", "setting": "[2]", "value": "inactive"}, {"measurement": "Potency", "setting": "[3]", "value": "inactive"}]}
